According to PubChem BioAssay (NCI):
This is part of a sample that, as a whole, favours compounds with a hit. Of some 79,000 tested, about 15% had one in any assay. Active and inactive are the calls of the source. Cut-off read from the data, not from the text of the source: active = growth inhibition above about 70%; inactive = the rest.

test: NCI Yeast Anticancer Drug Screen. Data for the sgs1 mgt1 strain (AID 161);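 note: 0% = growth of cultures given vehicle only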; conditions: S. cerevisiae sgs1 mgt1 strain, at 50.0 µM, active compounds read high
Procedure, shortened: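 Inhibition of yeast growth, normalised to vehicle-treated controls, is reported for a strain bearing genetic alterations in DNA damage repair.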

Compound | growth inhibition
CN(C)/N=N/c1nc2c(c(=O)n(C)c(=O)n2C)n1C | -8.8% (inactive)
CC1(C)OC2COC(CNS(C)(=O)=O)C2O1 (stereo not given) | -9.2% (inactive)
O=c1c2nn3c(=O)n(-c4ccccc4)c(=O)c3nn2c(=O)n1-c1ccccc1 | -14.8% (inactive)
O=C(COc1ccc(Cl)c(Cl)c1)Nc1ccc(C(=O)CCl)cc1 | 19.4% (inactive)
CSc1ncc(Br)c(Sc2nccn2C)n1 | 14.3% (inactive)
N#CCCCN1CCOCC1 | -7.9% (inactive)
CCOC(=O)NNC(=O)C1CSC(c2ccccc2)N1C(C)=O (stereo not given) | -27.1% (inactive)
Cc1ccc(S(=O)(=O)ON2C(=O)c3cccc4cc([N+](=O)[O-])cc(c34)C2=O)cc1 | 39.4% (inactive)
COc1ccccc1-n1nnc2c(N)nc(N)nc21 | -13.2% (inactive)
N[C@@H](C[C@H]1CCC(=O)[C@@H]2O[C@H]12)C(=O)O | -12.5% (inactive)
Cc1c(O)c2ccc3ccccc3c2oc1=O | -7.05% (inactive)
Cc1cccc(C(=O)c2ccccc2)c1C(=O)O | 4.55% (inactive)
Fc1cccc(Cl)c1CSc1n[nH]c(C(F)(F)F)n1 | 10.5% (inactive)
O=C(c1ccccc1)N1C(=S)N=C(Nc2ccccc2)C1=Nc1ccccc1 | -9.8% (inactive)
COc1ccc(C2(C(OC)OC)NC(=O)N(Cc3ccccc3)C2=O)cc1 (stereo not given) | -4.5% (inactive)
CC(C)(CCc1nc2ccccc2[nH]1)C(=O)O | -1.35% (inactive)
Nc1ccc(NC(=S)Nc2ccccc2)cc1 | -3.15% (inactive)
COc1ccc(/C=C2\N=C(c3cc(OC)c(OC)c(OC)c3)OC2=O)cc1 | 18.6% (inactive)
CC(C)(C)OC(=O)C(C1NC(C(=O)O)C(C)(C)S1)N1C(=O)c2ccccc2C1=O (stereo not given) | -53.7% (inactive)
O=C(N/N=C/c1ccccc1[O-])c1ccccc1O.O=C(N/N=C/c1ccccc1[O-])c1ccccc1O.[Fe+2] | -1.5% (inactive)
Cc1ccc(NCC(=O)N2CC(=O)Nc3ccccc32)cc1 | -35.2% (inactive)
O=C(Oc1c(Cl)cc([N+](=O)[O-])cc1[N+](=O)[O-])Sc1ccccc1 | 99.5% (active)
COC(=O)c1ccccc1OC(C)=O | -0.4% (inactive)
O=[N+]([O-])c1cc(Br)c(F)cc1F | -5.2% (inactive)
COc1cc(C(=O)Nc2cccc3ccccc23)c(Br)c(OC)c1OC | 39.5% (inactive)

test: NCI Yeast Anticancer Drug Screen. Data for the cln2 rad14 strain (AID 165);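 note: 0% = growth equal to vehicle treated cultures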; conditions: S. cerevisiae cln2 rad14 strain, at 50.0 µM, active compounds read high
Procedure, shortened: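 The screen exposed genetically defined yeast (cln2 rad14) to test compounds and scored growth inhibition relative to vehicle-treated controls.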

Compound | growth inhibition
CCNC(CCCC1CCCCC1)C(=O)O (stereo not given) | -27.2% (inactive)
O=C(Nc1ccc(Cl)cc1)Nc1nnc2nc(C3(c4nc5nnc(NC(=O)Nc6ccc(Cl)cc6)n5[nH]c4=O)CCCC3=O)c(=O)[nH]n12 | -32.2% (inactive)
C=C(Br)CN1CCC2(c3ccccc3)C(=O)C([Se]c3ccccc3)CCC12 (stereo not given) | -7.25% (inactive)
O=C(NCCCCNCCCNC(=O)c1ccc([N+](=O)[O-])cc1)c1ccc([N+](=O)[O-])cc1 | -26.3% (inactive)
CCCCN=C(C)CC(=O)CC(=O)c1ccccc1 | -53.6% (inactive)
CCc1cccc(C)c1NC(=O)CCc1nnc2s/c(=C\c3cccc4ccccc34)c(=O)n12 | 24.5% (inactive)
COC(=O)C(C(=O)C(=O)Nc1ccc(C)cc1)c1nc2ccc([N+](=O)[O-])cc2[nH]c1=O (stereo not given) | -3.95% (inactive)
CCCCCCC(=O)/C=C/c1ccccc1OC | -20.4% (inactive)
Clc1ccc(OCCBr)cc1 | 19.9% (inactive)
NC(CCC(=O)NC(CSCNC(=O)Nc1ccc(Cl)cc1)C(=O)NCC(=O)O)C(=O)O (stereo not given) | -13.7% (inactive)
C=C1N(C)c2ccccc2C1(C)C | 29.4% (inactive)
CCCCC1(N=[N+]=[N-])C(=O)c2cccc3c2N(CCC3)C1=O (stereo not given) | 3.1% (inactive)
COC(=O)c1ccc(OC(=O)Nc2cccc(C(C)=O)c2)cc1 | -9.2% (inactive)
CCCCCNC(=S)NNC(N)=O | -0.7% (inactive)
c1ccc2c(c1)ccc1c2c[n+](CCCCCCCC[n+]2cc3c4ccccc4ccc3c3ccccc32)c2ccccc12 | 86.2% (active)
CN(C)/N=N/c1nc2c(c(=O)n(C)c(=O)n2C)n1C | 5.05% (inactive)
CC1(C)OC2COC(CNS(C)(=O)=O)C2O1 (stereo not given) | 5.1% (inactive)
O=c1c2nn3c(=O)n(-c4ccccc4)c(=O)c3nn2c(=O)n1-c1ccccc1 | -5.8% (inactive)
O=C(COc1ccc(Cl)c(Cl)c1)Nc1ccc(C(=O)CCl)cc1 | -3.35% (inactive)
CSc1ncc(Br)c(Sc2nccn2C)n1 | 4.7% (inactive)

Compound | growth inhibition
N#CCCCN1CCOCC1 | 15.7% (inactive)
CCOC(=O)NNC(=O)C1CSC(c2ccccc2)N1C(C)=O (stereo not given) | 10.5% (inactive)
Cc1ccc(S(=O)(=O)ON2C(=O)c3cccc4cc([N+](=O)[O-])cc(c34)C2=O)cc1 | 17.4% (inactive)
COc1ccccc1-n1nnc2c(N)nc(N)nc21 | 4.05% (inactive)
N[C@@H](C[C@H]1CCC(=O)[C@@H]2O[C@H]12)C(=O)O | 0.35% (inactive)
Cc1c(O)c2ccc3ccccc3c2oc1=O | -37.4% (inactive)
Cc1cccc(C(=O)c2ccccc2)c1C(=O)O | 2.45% (inactive)
Fc1cccc(Cl)c1CSc1n[nH]c(C(F)(F)F)n1 | 3.2% (inactive)
O=C(c1ccccc1)N1C(=S)N=C(Nc2ccccc2)C1=Nc1ccccc1 | -30.3% (inactive)
COc1ccc(C2(C(OC)OC)NC(=O)N(Cc3ccccc3)C2=O)cc1 (stereo not given) | -49.4% (inactive)
CC(C)(CCc1nc2ccccc2[nH]1)C(=O)O | -10% (inactive)
Nc1ccc(NC(=S)Nc2ccccc2)cc1 | 2.2% (inactive)
COc1ccc(/C=C2\N=C(c3cc(OC)c(OC)c(OC)c3)OC2=O)cc1 | 24.6% (inactive)
CC(C)(C)OC(=O)C(C1NC(C(=O)O)C(C)(C)S1)N1C(=O)c2ccccc2C1=O (stereo not given) | -42.1% (inactive)
O=C(N/N=C/c1ccccc1[O-])c1ccccc1O.O=C(N/N=C/c1ccccc1[O-])c1ccccc1O.[Fe+2] | 19.3% (inactive)
Cc1ccc(NCC(=O)N2CC(=O)Nc3ccccc32)cc1 | -4.45% (inactive)
O=C(Oc1c(Cl)cc([N+](=O)[O-])cc1[N+](=O)[O-])Sc1ccccc1 | 99.2% (active)
COC(=O)c1ccccc1OC(C)=O | 13.8% (inactive)
O=[N+]([O-])c1cc(Br)c(F)cc1F | -32.2% (inactive)
COc1cc(C(=O)Nc2cccc3ccccc23)c(Br)c(OC)c1OC | 26.9% (inactive)
